The full ranking holds about 110,000 compounds; the median of “z-score” is about -0.1, and the highest 2% start at about 2. Many of the other results were omitted from the sample, so the highest values are more common in it than they were. Activity calls are given as the source filed them.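 How the source made its calls: active means z-score in the third read window above 3 or below -3; inactive means the rest.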

Sequence of Metabotropic glutamate receptor 8 (Rattus norvegicus) (P70579 whole entry, looked up): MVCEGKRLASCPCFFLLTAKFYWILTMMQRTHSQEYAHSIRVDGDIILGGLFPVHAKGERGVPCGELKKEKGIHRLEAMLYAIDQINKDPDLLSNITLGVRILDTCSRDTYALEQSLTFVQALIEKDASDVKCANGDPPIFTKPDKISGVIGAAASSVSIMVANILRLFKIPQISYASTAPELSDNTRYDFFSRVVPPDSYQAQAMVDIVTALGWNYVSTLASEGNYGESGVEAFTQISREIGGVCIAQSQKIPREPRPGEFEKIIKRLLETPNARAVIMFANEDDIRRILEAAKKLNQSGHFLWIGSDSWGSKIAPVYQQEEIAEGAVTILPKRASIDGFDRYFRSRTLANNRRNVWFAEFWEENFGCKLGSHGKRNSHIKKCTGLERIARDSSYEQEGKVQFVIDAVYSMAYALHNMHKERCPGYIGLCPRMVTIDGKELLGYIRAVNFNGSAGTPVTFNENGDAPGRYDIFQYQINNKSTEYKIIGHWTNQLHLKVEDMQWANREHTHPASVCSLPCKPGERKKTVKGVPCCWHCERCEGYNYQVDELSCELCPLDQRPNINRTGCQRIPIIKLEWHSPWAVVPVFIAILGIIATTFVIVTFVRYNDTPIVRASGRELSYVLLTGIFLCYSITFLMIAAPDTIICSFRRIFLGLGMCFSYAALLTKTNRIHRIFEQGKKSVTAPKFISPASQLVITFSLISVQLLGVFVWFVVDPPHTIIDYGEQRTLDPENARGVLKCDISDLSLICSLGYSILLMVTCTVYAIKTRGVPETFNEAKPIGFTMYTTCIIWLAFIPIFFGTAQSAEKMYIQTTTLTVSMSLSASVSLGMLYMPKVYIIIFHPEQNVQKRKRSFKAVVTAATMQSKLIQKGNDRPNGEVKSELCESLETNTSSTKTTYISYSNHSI

The test concerns the target Metabotropic glutamate receptor 8 (Rattus norvegicus) (UniProt P70579). Put plainly: rat mGluR8 modulators via GIRK flux, primary screen, cell-based, thallium flux, HTS (AID 488969). The following applies: HEK293 rat mGluR8, GIRK (G protein-gated inwardly rectifying potassium channel) thallium flux, FluoZin2; at 10 µM; stronger effect = higher value; submaximal glutamate (EC20) added with thallium.
Compound `Cc1nn(C)c(C)c1/C=C1/SC(=S)NC1=O` had a z-score of 0.492. Take `Cc1ccc(S(=O)(=O)N2CCOCC2)cc1C(=O)Nc1ccc2c(c1)CCC2`: the z-score is -0.205.

For the compound `Cc1ccc(NC(=S)NNC(=O)c2cn(C)nc2C)cc1`, the z-score is 0.188. Turning to `CC(OC(=O)c1cc2sccc2n1C)C(=O)NCc1ccc2c(c1)OCO2` (stereo not given), the z-score is -0.018. As for `COc1ccc(N2CCN(Cc3nc4ccsc4c(=O)[nH]3)CC2)cc1`, the figure is -0.255; as for `CC(Sc1nnc(-c2ccc(Cl)cc2Cl)n1Cc1ccccc1)C(=O)Nc1nccs1` (stereo not given), -1.54; as for `O=C(O)c1cc(NCc2ccccc2C(F)(F)F)ccc1N1CCOCC1`, -0.168. The compound `CC(C)(C)c1ccc(-c2conc2N)cc1` returned a z-score of 2.09. As for `CCOC(=O)c1c(C)[nH]c(C(=O)/C(C#N)=C/c2ccc(OC(F)F)c(OC)c2)c1C`, the z-score is -0.315.

Regarding `CSc1ccc(CCNC(=O)CSc2ccsc2[N+](=O)[O-])cc1`, the z-score is -0.173. Regarding `O=C(Cc1ccccc1F)Nc1ccc(Cl)nc1`, the z-score was found to be 0.217.

`Cc1ccc(C(=O)CNc2cccc(Cl)c2)cc1` registered a z-score of -0.0331. Consider `CC(C)C(=O)NCCSc1c[nH]c2ccccc12`, for which the z-score was -0.143. Compound `CCOC(=O)CSc1nc(-c2ccc3c(c2)OCO3)ccc1C#N` came in with a z-score of -0.00752.

Take `O=C1CN(Cc2ccccc2)C(=NCc2ccco2)S1`: the z-score is -0.501. Compound `Cc1ccc(Cl)cc1NC(=O)c1cnn2c1NC(c1ccco1)CC2C(F)(F)F` (stereo not given) came in with a z-score of -0.148. Compound `Cc1ccc(Cn2c(=N)n(CC(O)c3ccco3)c3ccccc32)cc1` (stereo not given) returned a z-score of 1.09. `O=C(Nc1ccccc1)C(c1ccccc1)C1CCCC1` (stereo not given) registered a z-score of -0.474. In turn, `NC(=O)C1CCN(C(=O)COc2ccc3ccccc3c2)CC1` gave a z-score of 0.115. For the compound `COc1ccc(/C=C/C(=O)Nc2ccc(N3CCOCC3)cc2)cc1`, the z-score is -0.219.

With `COc1cc(CNCCc2c[nH]c3ccccc23)ccc1OCc1ccc(F)cc1`, the z-score was 3.41 (active).

As to `O=C(Nc1ccon1)c1ccc(Br)o1`, the z-score is -0.216. `Cc1ccc(OCCNC(=O)/C=C/c2ccccc2)cc1C`: the z-score was found to be -0.203. Take `O/N=C1\CCc2cc(Cl)ccc21`: the z-score is 0.365. `Cc1ccc(NC(=O)NC(=S)NC(=O)c2ccccc2)cc1`: the z-score turned out to be 1.68. For `CCC(=O)Oc1ccc(C(=O)Nc2cccc(C(=O)c3ccccc3)c2)cc1`, the z-score was 0.022. As for `Cc1cc2nc(CCN(Cc3cccnc3)C(=S)Nc3ccccc3)[nH]c2cc1C`, the figure is 0.259; as for `Cc1occc1-c1nnc(SCC(=O)N(C)CCC#N)n1N`, 0.286; as for `Cc1ccc(C)c(NC(=S)NC(NC(=O)OCc2ccccc2)C(Cl)(Cl)Cl)c1` (stereo not given), -0.108. In the case of `C/C(=N\NC(=O)COc1ccc(C)cc1C(C)C)c1ccc(-n2ccnc2)cc1`, the z-score was 2.53. Consider `Cc1ccc2cc(CN(Cc3ccco3)C(=O)c3ccccc3)c(=O)[nH]c2c1C`, for which the z-score was -0.385. Compound `COc1cc(CNC2CCCC2)cc(Cl)c1OCc1ccccc1Cl` returned a z-score of 0.0424.

`CC(=O)c1ccc(NC(=O)COC(=O)CCC(=O)c2cccs2)cc1` displayed a z-score of 0.114. Consider `Cc1ccc(-n2c(SCC(N)=O)nc3c(c2=O)C2(CCCC2)Cc2ccccc2-3)cc1`, for which the z-score was -0.348. `Cn1c(SCC(=O)NNC(=O)Cc2ccccc2)nnc1-c1ccc(Cl)cc1` displayed a z-score of -0.126. The same measure for `Cc1ccc(OCc2nn3c(-c4ccco4)nnc3s2)cc1`: -1.14. The compound `O=C(NC(=S)Nn1cnc2c(cnn2-c2ccccc2)c1=O)c1ccc(Oc2ccccc2)cc1` showed a z-score of 2.08. In turn, `Cc1c(Cl)cnc(NC(=O)COC(=O)CCC(=O)c2cccs2)c1Cl` gave a z-score of -0.28. With `Cc1nnc(N2C(=O)C(O)=C(C(=O)c3ccco3)C2c2ccc(C(C)(C)C)cc2)s1` (stereo not given), the z-score worked out at -0.554.

`CCn1c2ccccc2c2cc(/C=N/n3cnnc3)ccc21` yielded a z-score of -1.04. `COc1ccc(NC(=O)Nc2ccc(C)cc2OC(F)F)cc1OC` came in with a z-score of -0.0436. `CCCN(Cc1ccccc1)C(=S)Nc1cccc(C(F)(F)F)c1` showed a z-score of -0.985. The compound `COc1ccc(OC)c(-n2c(-c3cnccn3)n[nH]c2=S)c1` returned a z-score of -0.441. On to `CCCCNc1c2c3c(cccc3n(C)c1=O)C(=O)c1ccccc1-2`, for which the z-score is 16.2 (active). The same measure for `CC(C)C(=O)Nc1nnc(-c2ccccc2)o1`: 0.162.

`CCOC(=O)N1CCC(N2C(=O)c3ccccc3C2Nc2ccccc2C)CC1` (stereo not given) gave a z-score of 2.74.

Take `Cc1ccc(Cn2c(SCC(C)C)nc3c2c(=O)n(C)c(=O)n3C)cc1`: the z-score is -0.493. Compound `C=CCCC(=O)Nc1nc(C)c(-c2csc(Nc3ccc(Cl)cc3Cl)n2)s1` showed a z-score of -0.203.

In turn, `COC(=O)n1c(=S)oc2cc(Cl)ccc21` displayed a z-score of 2.15.

Take `O=C(NCc1cccs1)C1CCN(S(=O)(=O)c2cccs2)CC1`: the z-score was -0.232. The same measure for `Cc1cc(C)c(NC(=O)C2CCCN2C(=O)NC2CCCCC2)c(C)c1` (stereo not given): 1.35; for `Cc1ccc(NC(=O)COn2nnc3ccc(S(=O)(=O)N(C)C)cc32)cc1F`: 3.29 (active).

The compound `Cc1cc([N+](=O)[O-])ccc1NC(=S)NC(=O)C(c1ccccc1)c1ccccc1` came in with a z-score of 0.175. `CCCn1nnnc1NC(=O)c1cccs1` gave a z-score of 0.876. As to `O=C(NC(=S)NCC1CCCO1)c1ccccc1Br` (stereo not given), the z-score was 1.6. On to `CCOC(=O)c1cnc(SCC(=O)Nc2nc(C)c(C)s2)nc1N`, for which the z-score was 3.65 (active). Compound `CCOC(=O)c1ccc(NC(=O)c2cc(OC)c(OC)c(OC)c2Br)cc1` returned a z-score of 0.551. As for `COC(=O)c1sccc1NC(=O)CSc1ccccc1NS(=O)(=O)c1ccc(Br)cc1`, the z-score worked out at 2.31.

`Cc1nc(SCC(=O)Nc2cc(C)on2)c2c3c(sc2n1)CCCC3` yielded a z-score of 2.03. `N#CCCn1cc(/C=N/O)c(-c2ccccc2)n1` returned a z-score of 0.0606. Compound `O=C(c1ccc(OCC2CCCO2)cc1)N1CCN(c2ccccc2)CC1` (stereo not given) came in with a z-score of -0.525.

Regarding `N#Cc1ccccc1NC(=O)CNc1ccc(Cl)c(C(F)(F)F)c1`, the z-score was determined as 2.38. As for `CCN(C(=O)CSc1cc(-c2ccccc2)c2ccc(OC)cc2n1)C1CCS(=O)(=O)C1` (stereo not given), the figure is -0.108; as for `Cn1c(=O)[nH]c(=O)c2c1nc(NCc1ccccc1)n2CCCc1ccccc1`, -0.132.

Regarding `OC(COc1ccccc1)Cn1c2ccccc2c2ccccc21` (stereo not given), the z-score was -0.0732. As for `CCc1nn(-c2cc(Cl)ccc2OC)c2c1C(=O)CCC2`, the figure is -0.275. On to `COc1ccc(NC(=O)c2nc[nH]c2C(=O)Nc2ccccc2C)cc1`, for which the z-score was 0.48.

For `Cc1ccc(N(C(=O)c2csnn2)C(C(=O)NC(C)(C)C)c2ccncc2)cc1` (stereo not given), the z-score was -0.134.

For the compound `Cc1ccc(S(=O)(=O)NCCCNS(C)(=O)=O)cc1`, the z-score was determined as 0.0948. Take `Cc1cc(NC(=O)Nc2ccccc2)n(-c2ccccc2)n1`: the z-score was 10.5 (active). As for `CCN1CCN(C(=O)c2ccc(Sc3ccccc3Cl)c([N+](=O)[O-])c2)CC1`, the figure is 0.195; as for `COCCSc1nnc(-c2cccc(C#N)c2)n1C`, 2.31. Turning to `C[N+](C)(C)CCNC(=O)c1c(O)c2c([nH]c1=O)CCCC2`, the z-score was 0.798. For the compound `O=C(CSc1ncn[nH]1)Nc1ccc([N+](=O)[O-])cc1Br`, the z-score came out at -0.12. Compound `CC(=O)N1N=C(c2ccco2)CC1c1ccc(C)cc1` (stereo not given) gave a z-score of 0.0902. `O=C(c1cnn2c(C(F)(F)F)cc(-c3ccco3)nc12)N1CCc2ccccc2C1` displayed a z-score of -1.04. Take `CN1C(=O)C(O)(C2OC(C)(C)CCC2=O)c2ccccc21` (stereo not given): the z-score was -0.0799. As for `O=C(Cc1ccccc1)NC(=S)Nc1cccc(C(F)(F)F)c1`, the z-score was 4.01 (active).

Compound `CC1CCCCN1C(=O)Nc1cccc(Cl)c1` (stereo not given) registered a z-score of 0.789. The same measure for `CCOC(=O)c1sc(C)c(C(=O)NC2CCCCC2)c1N`: 3.33 (active); for `O=C1C(Cl)=C(NCCCO)C(=O)c2ccccc21`: -0.185. In turn, `Cc1ccccc1N=Nc1c(C)[nH]n(C(N)=S)c1=O` had a z-score of 2.97. As for `O=C(NN1c2ccccc2CCc2ccccc21)c1ccccc1Br`, the figure is -0.0618. For `N#Cc1c(-c2ccncc2)c2c([nH]c1=S)CCCC2`, the z-score was -0.164. `O=C(CCN1C(=O)COc2ccccc21)NCCN1CCc2ccccc2C1`: the z-score came to -0.306.

`Cc1onc(-c2c(Cl)cccc2Cl)c1C(=O)N1CCc2ccccc2C1` had a z-score of 0.0144. As for `O=C(Nc1ccccc1)Nc1ccc(C(=O)N2CCOCC2)cc1`, the figure is -0.0267; as for `CCC(Cc1ccccc1)NC(=O)C1CCC(CNc2c(N3CCCC3)c(=O)c2=O)CC1` (stereo not given), 0.312; as for `CCOC(=O)c1c(NC(=S)NC)sc2c1CC(C)(C)SC2`, 12.5 (active).

In turn, `O=C(CSc1ccccn1)N1CCN(c2ccccc2)CC1` gave a z-score of 0.0291.

`Cc1ccc(OCC(=O)NC(=S)Nc2cccc(C)n2)cc1` showed a z-score of 1.99. Compound `CC(=O)/C=C/c1ccc2ccccc2n1` had a z-score of 0.038.

The compound `O=C(NNS(=O)(=O)c1ccc(F)c(Cl)c1)c1cccc(S(=O)(=O)N2CCOCC2)c1` came in with a z-score of -0.0447. The same measure for `COC(=O)N/N=C/c1ccc([N+](=O)[O-])o1`: -0.0263; for `COc1ccc(C(C)=O)cc1CN1C(=O)C(C)N(c2ccc(C)cc2)C1=O` (stereo not given): -0.0103; for `CCn1c(NC(=S)Nc2ccccc2)nc2ccccc21`: 15.2 (active). On to `COc1cc(NC(=S)Nc2cccc(Cl)c2Cl)c(OC)cc1Cl`, for which the z-score was 0.605. In turn, `COc1cc(C=O)c(Br)cc1OC1CCCC1` showed a z-score of 2.09. In turn, `Cc1cccc(OCC(=O)Nc2sc3c(c2C#N)CCC3)c1` gave a z-score of -0.312. As for `Cc1c(C)n(C)c2ccc(C(=O)Nc3cccc4ccccc34)cc12`, the figure is 0.368; as for `COc1ccc(Cn2cnc3sccc3c2=O)cc1`, -0.167; as for `O=C(Nc1ccc(Cl)cc1)NC1CCCCC1Cc1ccco1` (stereo not given), 7.39 (active). As for `CC(C)Oc1cccc(C(=O)NC(=S)Nc2ccc3c4c(cccc24)CC3)c1`, the figure is 1.24; as for `Cc1onc(-c2ccccc2Cl)c1C(=O)Nc1cccc2nsnc12`, 1.17.

The compound `CCOC(=O)c1cnc2ccc(OCC)cc2c1N1CCN(c2ccccc2OC)CC1` showed a z-score of -0.8.

These data come from PubChem BioAssay AID488969 (Vanderbilt High Throughput Screening Facility, 2010).
